A selection: hits, their analogues and other compounds. The true share with any hit is near 4.2%.
NALP1 inh – NALP1 inflammasome inhibitors in reconstituted yeast, colorimetric, S. cerevisiae, triplicate retest; S. cerevisiae NALP1/ASC/caspase-1 growth, X-gal OD620, 72 h; inhibition, % at 10 µM; actives 0.61% (n = 280,000); in the data active = inhibition mostly above about 24%, no sharp cut-off; inactive = mostly below about 32%
tim23-1 inh – growth inhibitors of tim23-1 mutant yeast, primary screen, luminescence, uHTS | S. cerevisiae tim23-1 growth, BacTiter-Glo luminescence, 24 h | inhibition, % at 20 µM | actives 1.3% (n = 330,000) | AID 463212, 2010;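 active = growth inhibition of the mutant yeast at or above 50%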;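 note: temperature-sensitive mutant grown at 25 °C; plate controls were DMSO-treated mutant yeast for no effect and medium wells lacking yeast for full effect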
V-ATPase pH – regulators of yeast V-ATPase proton pumping, primary screen, pHLuorin cytosolic pH fluorescence; actives 0.37% (n = 350,000); S. cerevisiae; AID 504577, 2011; response, % at 10 µM; in the data active = response mostly above about 7.3%, no sharp cut-off; inactive = mostly below about 5.4%; note: actives read high
NLRP3 yeast inh – NALP3 inflammasome inhibitors in reconstituted yeast, primary screen, luminescence, uHTS; Yeast reconstituted NLRP3/ASC/caspase-1, beta-gal luminescence, 24 h; inhibition, % at 10 µM; actives 0.39% (n = 330,000);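 active = inhibition of 50% or more; inactive = inhibition below 50%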;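 note: plate controls were induced DMSO wells for no effect and uninduced yeast grown without galactose for full effect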
TIM10 inh – growth inhibitors of isogenic TIM10 control yeast, primary screen, counter-screen for tim10-1 yeast inhibitor project, luminescence, uHTS | S. cerevisiae TIM10 strain growth, BacTiter-Glo luminescence, 24 h | inhibition, % at 10 µM | actives 1.4% (n = 330,000) | AID 463195, 2010;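 active = inhibition of 40% or more at the single tested concentration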;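 note: wild-type TIM10 isogenic control strain grown at permissive 25 °C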
tim10-1 inh – growth inhibitors of tim10-1 mutant yeast, primary screen, luminescence, uHTS; S. cerevisiae tim10-1 ts strain growth, BacTiter-Glo, 24 h; actives 2.2% (n = 330,000); inhibition, % at 20 µM;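 active = inhibition of at least 40%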;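 note: mutant grown at 25 °C; 0% = DMSO wells with yeast and 100% = wells holding no yeast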
The depositor's hits bear a star; . = no result given.

SMILES	NALP1 inh	tim23-1 inh	V-ATPase pH	NLRP3 yeast inh	TIM10 inh	tim10-1 inh
CCc1c(O)nc(SCC(=O)Nc2ccc(Br)cc2)n(-c2ccc(C)cc2)c1=O	35*	13	-1	8	10	10
Cc1ccc(S(=O)(=O)NCCSc2nnnn2-c2ccccc2)cc1	6	32	4	16	-12	24
CCCCCCCCn1ccc(=N)cc1	12	19	-8	0	12	-8
Cc1cccc(NS(=O)(=O)c2c(C)nc3scc(C)n3c2=O)c1	18	40	-8	6	14	21
Cn1c(=O)c2c(ncn2CC(O)CNc2ccc(F)cc2)n(C)c1=O (configuration not stated)	28	15	0	7	8	-4
Cc1noc(NS(=O)(=O)c2ccc(NC(=O)CC(C)C)cc2)c1C	38*	17	-2	-4	-1	8
Cc1cc(NC(=O)CSC2=NS(=O)(=O)c3cc(F)ccc3N2)no1	.	-4	-6	-1	-1	-15
CC1(C)C(C=C(Cl)Cl)C1C(=O)Nc1ccc([N+](=O)[O-])cc1 (configuration not stated)	57*	.	.	.	.	.
OCC(O)C(O)CC1SCCS1 (configuration not stated)	.	.	13*	.	.	.
Cc1ccccc1OCC(=O)NC1=NCCS1	6	0	17*	9	-1	19
c1ccc(-c2nnc(-c3c[nH]c4ccccc34)nc2-c2ccccc2)cc1	7	29	-4	24	18	24
Clc1ccccc1CO/N=C1\CCCc2nonc21	43*	24	-7	23	18	11
O=C1S/C(=C\c2ccc(N3CCOCC3)o2)C(=O)N1Cc1ccc(F)cc1	-2	17	0	49	19	33
CC1CCCN(CCOCCOc2ccc(Cl)cc2Br)C1 (configuration not stated)	42*	-6	5	34	-36	-4
CC(C)c1ccc(/C=C/C(=O)N2CCOCC2)cc1	14	11	-2	16	19	15
O=C(NC(=S)Nc1ccccc1Br)C1CC1	4	48	4	17	10	30
Cc1cccc(OCC(O)Cn2ccnc2C)c1 (configuration not stated)	9	9	13*	0	-6	6
Cc1cc(C(=O)c2ccc(Cl)cc2)c(NC(=O)CCl)s1	25	37	2	-29	8	37
O=C(CNc1ccc2ccccc2c1)N/N=C/c1ccncc1	17	22	0	12	19	18
Cc1ccc(NC(=O)Cn2nnc(C(=O)Nc3ccc(F)c(Cl)c3)c2N)cc1	37*	12	4	5	-8	14
CCC(c1nnnn1Cc1ccccc1)N1CCN(C(=O)c2ccco2)CC1 (configuration not stated)	34*	11	5	1	-6	9
CC1CN(S(=O)(=O)c2ccc(-c3nc4ccccc4s3)cc2)CC(C)O1 (configuration not stated)	30*	12	1	2	17	15
c1cc(CNC23CC4CC(CC(C4)C2)C3)ccn1	27*	-27	-2	4	-5	-16
COc1ccc(NC(=O)CSc2ccc3nnc(CCNC(=O)c4ccccc4)n3n2)cc1OC	14	4	1	-1	4	-10
COc1ccc(C2(CNC(=O)c3ccc(N)cc3)CCCC2)cc1	42*	32	-4	9	13	21
SMILES	NALP1 inh	tim23-1 inh	V-ATPase pH	NLRP3 yeast inh	TIM10 inh	tim10-1 inh
c1ccc(-n2nnnc2-c2cnc(-c3ccncc3)nc2-c2cccs2)cc1	22*	19	2	10	-30	11
CCn1cc(CN2CCC(C(=O)Nc3ccc(Oc4ccccc4)nc3)CC2)cn1	34*	-11	2	5	-1	-18
Clc1ccc(-c2cnc(Oc3ccccc3)nc2)cc1	39*	16	6	-9	10	15
O=C(CSc1nnc2ccc(-c3ccc(F)cc3)nn12)N1CCCC1	0	13	20*	1	0	-8
COc1cccc(CNCc2cccnc2)c1OCc1ccccc1	4	-11	0	5	3	12
CCc1[nH]nc2c1C(c1ccc(C)o1)C(C#N)=C(N)O2 (configuration not stated)	-2	-2	-3	5	-3	-2
CC(=O)N1CCc2cc(S(=O)(=O)NCCC(=O)Nc3cc(C)cc(C)c3)ccc21	40*	-2	-1	14	-9	11
O=C(CN1CCN(c2ccc(F)cc2)CC1)N1CCC(Cc2ccccc2)CC1	31*	-82	2	16	-11	-3
COc1ccc(C(=O)Nn2cnc3scc(-c4cccs4)c3c2=O)c(O)c1	.	30	-9	13	35	32
CC1CC(C)CN(C(=O)CSc2nnc(-c3ccc(Cl)cc3)o2)C1 (configuration not stated)	35*	9	1	24	-1	17
COc1ccc(NC(=O)c2cccs2)cc1	28	10	21*	19	3	-16
CCOc1ccccc1C(=O)NC(C(=O)Nc1cccnc1)C(C)C (configuration not stated)	3	6	-2	5	0	3
O=C(CSc1nccn1Cc1ccccc1)NC1CCCC1	20	26	4	5	7	17
CCN1C(=O)S/C(=C/c2ccsc2)C1=O	16	8	-1	22	-15	6
Cc1ccc(Nc2ccc(C(=O)NC3CCCCC3)cn2)cc1	.	18	0	24	7	-3
CCN(CC)CCN(C(=O)c1ccc2c(c1)CCCC2)c1nc2ccc(F)cc2s1	-1	38	1	29	18	18
CCC(C)[C@H]1CNCCN1CCc1cccc(F)c1 (some centres not stated)	.	17	-1	3	6	5
CCn1cc(C2=NOC(C(=O)Nc3cc(OC)c(Cl)cc3OC)C2)c(C)n1 (configuration not stated)	33*	11	0	15	16	14
COc1ccc(S(=O)(=O)N2CCN(CCCOc3ccc(F)cc3)CC2)cc1OC	-12	21	0	16	7	18
